Only some compounds are listed: those with a hit (about 21% of all), similar ones and a draw of the others.
Pf growth 96h: Primary qHTS for delayed death inhibitors of the malarial parasite plastid, 96 hour incubation. P. falciparum luciferase reporter growth, 96 h. Potency, µM (top dose mostly 28.7 µM), inactives show at the top dose activity change, negative = inhibition, actives largely listed as inhibitors. 6.9% of 320,000 active. AID 504834, 2011; further: potency means the concentration at half of the fitted maximal effect; on the % scale 0 is the no-effect control and ±100 the full control effect
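Parasite growth measured via integrated firefly luciferase reporter in P. falciparum. Infected erythrocytes at 2% hematocrit, 0.05% parasitemia final were treated 96 hours at 37 C under 5% CO2, and luminescence was read.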
Giardia FBPA inh: qHTS Assay for Inhibitors of Fructose-1,6-bisphosphate Aldolase from Giardia Lamblia. purified Giardia FBPA. Potency, µM (titrated, usually from 59.6 µM), for inactives: top-dose activity, negative = inhibition, hits mostly inhibitors. 0.71% of 290,000 active. AID 2451, 2010; further: potency means the concentration at half of the fitted maximal effect; on the % scale 0 is the no-effect control and ±100 the full control effect; nearly all actives have a fitted effect of over 55% in size
Target sequence (A8B2U2 whole entry, looked up): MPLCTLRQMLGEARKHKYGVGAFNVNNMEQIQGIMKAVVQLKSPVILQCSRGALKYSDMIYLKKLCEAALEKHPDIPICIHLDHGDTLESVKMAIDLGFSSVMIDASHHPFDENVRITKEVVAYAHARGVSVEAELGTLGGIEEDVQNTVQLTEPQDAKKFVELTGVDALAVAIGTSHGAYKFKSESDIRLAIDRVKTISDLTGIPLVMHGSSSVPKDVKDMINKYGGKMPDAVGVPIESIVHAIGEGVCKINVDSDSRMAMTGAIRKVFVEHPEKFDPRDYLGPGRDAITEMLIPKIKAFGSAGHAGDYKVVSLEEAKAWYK
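Giardia FBPA (40 nM reagent) was preincubated 10 min at RT with compound (up to 57.5 uM final), then substrate plus GAPDH/TPI/NAD/arsenate coupling system with diaphorase/resazurin was added; resorufin fluorescence (525/598 nm) was read after 20 min.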
NS1 function inh: qHTS Assay for Inhibitors of Influenza NS1 Protein Function | 0.4% of 270,000 active | Potency, µM (highest dose often 46.1 µM), inactives show top-dose activity, positive = more growth | AID 2326, 2010; calls by dose curve; further: potency means the concentration at half of the fitted maximal effect; actives are rising curves; nearly all actives have a fitted effect of over 50% in size
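S. cerevisiae expressing influenza A NS1, grown in glucose, washed, then diluted 1:100 into pH 6.0 -URA galactose medium with 23 nl compound. Growth recovery read as OD600; NS1-free strain serves as control.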
Shiga toxin inh: A qHTS for Small Molecule Inhibitors of Shiga Toxin; Vero cells, Shiga toxin protein synthesis inhibition reporter; inhibition, % at 38.7 µM; 9.2% of 290,000 active; in the data active means inhibition mostly above about 28%, no sharp cut-off; inactive means mostly below about 43%; further: 0% is about no effect
Cycloheximide cs: Cycloheximide Counterscreen for Small Molecule Inhibitors of Shiga Toxin; max response, %; cell reporter, cycloheximide protein synthesis inhibition counterscreen; 12% of 300,000 active; in the data active means max response mostly above about 13%, no sharp cut-off; inactive means mostly below about 14%; further: read at 38.3 µM for the half of the compounds with a filed dose; 0% is about no effect
Pf growth 48h: Primary qHTS for delayed death inhibitors of the malarial parasite plastid, 48 hour incubation. P. falciparum luciferase growth in erythrocytes, 48 h. Potency, µM (top dose mostly 28.7 µM), for the others: top-dose activity change, negative = inhibition, hits mostly inhibitors. 5.9% of 310,000 active. AID 504832, 2011; further: potency means the concentration at half of the fitted maximal effect; on the % scale 0 is the no-effect control and ±100 the full control effect
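Parasite viability was followed by luminescence of a genomically integrated firefly luciferase. Cultures held 0.1% parasitemia at 2% hematocrit (final), incubated under 5% CO2 at 37 C.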
An asterisk follows results filed as active; ? = inconclusive; / = not tested or not shown; + = active, no number; ! = not active in a repeat; [ ] = remark or other dose. Unless noted, the call rests on the fitted dose curve; in most records, active means well fitted curve in the direction sought with a large enough effect; inconclusive means small, poorly fitted or top-dose-only effect, or another doubt; inactive means no such curve, though single readings can be large; an effect the other way counts as inactive or inconclusive.

SMILES	Pf growth 96h	Giardia FBPA inh	NS1 function inh	Shiga toxin inh	Cycloheximide cs	Pf growth 48h
CCC(C(=O)NCCC1=CCCCC1)n1nc(C)c2c(C)n(-c3ccccc3)nc2c1=O (stereo unspecified)	12µM*	/	-9%	-5	-9	?
O=C(NCCCN1CCCC1=O)c1cc2nc(-c3ccco3)cc(C(F)(F)F)n2n1	21%	6%	4%	-6	-5	-2%
C[C@H](NC(=O)c1nc[nH]c1C(=O)NCc1ccc(CNC(=O)OC(C)(C)C)cc1)C(=O)OC(C)(C)C	1.3µM*	-18%	0%	9	12	?
c1ccc(CNc2ncnc3ccc(-c4ccoc4)cc23)cc1	/	1%	/	/	/	/
O=C(O)CCCC(=O)Nc1ccc2c(c1)oc1ccccc12	2%	4%	14%	-4	-2	8%
CC(C)(C)NC(=O)CSc1nc2ccccc2c(=O)[nH]1	77%	0%	1%	18	32*	12µM*
COc1ccc([N+](=O)[O-])cc1NC(=O)C(C)N1CCCC1 (stereo unspecified)	36%	-1%	7%	17	1	33%
COc1ccc(NC(=O)C2C3CCC4C(CCC32)C4(Cl)Cl)cc1 (stereo unspecified)	5.2µM*	0%	7%	-2	-6	4%
Cc1nn2c(NCCOCCO)c3c(nc2c1-c1ccccc1)CCC3	?	-10%	-1%	39	1	45%
Cc1nnsc1-c1c(C(=O)N2CCOCC2)c(C)nn1-c1ccc(Cl)cc1	?	5%	-2%	-8	5	-20%
COc1ccc(/C=N/NC(=S)SC)cc1OC	?	2%	/	22	18*	-29%
CN(C)/N=C/c1ccc(/C=N/NC(N)=S)o1	-27%	?	/	-4	-1	20%
NC(=O)CSc1nc(N)c2c3c(sc2n1)CCCCC3	37%	3%	11%	39	21*	45%
O=C1CCCN1CCCNc1nc2c(S(=O)(=O)c3ccccc3)nnn2c2ccc(Cl)cc12	32%	19%	17%	-6	10	?
COc1ccc(CNC(=O)C(=O)NCC(c2ccco2)N2CCOCC2)cc1 (stereo unspecified)	7.4µM*	1%	-3%	3	8	11%
Cc1nc(C(=O)N2CCc3c([nH]c4ccccc34)C2c2cc(F)ccc2F)cs1 (stereo unspecified)	28%	-11%	-9%	40*	24*	10µM*
O=C(O)c1cccc(S(=O)(=O)Nc2cccc(S(=O)(=O)N3CCCC3)c2)c1	-10%	/	/	/	/	4%
O=[N+]([O-])c1ccc(C2=NCCO2)cc1	60%	-3%	-60%	74*	39*	26%
N#Cc1cccc(CS(=O)(=O)c2ccccc2)c1	/	-1%	/	/	/	/
CSCCC(NC(=O)c1ccco1)C(=O)OCC(=O)N1c2ccccc2NC(=O)C1(C)C (stereo unspecified)	-25%	/	/	/	/	-20%
CC(C)(C)NC(=O)C(c1ccc(I)cc1)N(CCN1CCOCC1)C(=O)CCCNC(=O)c1ccccc1 (stereo unspecified)	/	8%	/	/	/	/
Cc1ccc(OCC(=O)NNc2c3ccccc3nc3ccccc23)cc1	?	1%	-8%	8	-2	9.3µM*
Cc1ccc(C(=O)NC(=S)Nc2ccc(-c3ccc(CO)o3)cc2)cc1	34%	-8%	/	51	29	-11%
N/C(=N\OC(=O)c1ccccc1Br)c1ccc([N+](=O)[O-])cc1	252%	3%	-8%	19*	10*	203%
CCOc1ccc(N/C=C/C(=O)c2ccc(OC)cc2)cc1	?	2%	8%	132*	20*	-1%
SMILES	Pf growth 96h	Giardia FBPA inh	NS1 function inh	Shiga toxin inh	Cycloheximide cs	Pf growth 48h
Cc1ccc(C(=O)Nc2ccc(C(=O)N3CCCCC3C)cc2)cc1 (stereo unspecified)	-19%	3%	-9%	12	6	?
CCOC(=O)c1csc(-n2nc(C)cc2C(F)(F)F)n1	11%	1%	1%	38	33*	?
CC(NC(=O)CCl)c1ccc(Cl)c(Cl)c1 (stereo unspecified)	3.7µM*	0%	2%	-2	1	/
O=C(CCSc1nccn1Cc1ccccc1)N1CCOCC1	35%	1%	-2%	+	19*	25%
COc1cccc(Cn2c(=O)c(-c3ccc(F)cc3)nc3cnc(N(C)C)nc32)c1	/	4%	/	/	/	/
O=C1[O][Bi][O]c2ccccc21	21%	/	/	/	/	5%
Cc1cccc(NC(=O)c2ccc3nccnc3c2)n1	-17%	/	-15%	46*	49*	64%
Cc1ccc(-n2nc3c(=O)n(CCCC(=O)NCCN4CCN(C)CC4)nc(C)c3c2C)cc1	12µM*	/	5%	-3	-2	?
O=C(CSc1nnc(-c2cccs2)n1-c1ccccc1)N1CCCC1	9.3µM*	3%	3%	-9	-6	1%
Cc1ccc(-c2nn(-c3cc(Cl)ccc3[N+](=O)[O-])c(=O)c3ccccc23)cc1	12µM*	-6%	-3%	-1	-2	?
Cc1cc(C)c(S(=O)(=O)Nc2ccccc2C(=O)N2CCOCC2)c(C)c1	1%	/	0%	-11	0	?
Fc1cccc(/C=N/Nc2cc(N3CCOCC3)ncn2)c1	2.3µM*	-3%	13%	25*	23*	147%
CC(=O)N/N=C/c1ccccc1OCCOc1cccc(C)c1	-13%	2%	-36%	-8	2	31%
COc1ccc(OC)c(C(=O)CN2CCN(S(=O)(=O)c3ccc(Br)cc3)CC2)c1	16%	0%	-17%	12	0	-17%
CC(=O)Nc1ccc(OC(=O)c2cc3cc(Br)ccc3oc2=O)cc1	4.1µM*	0%	0%	3	1	4%
Clc1ccc(-c2csc(NNC3=NCCCCC3)n2)cc1	?	?	?	18	26*	?
O=C(N/N=C/c1cccc([N+](=O)[O-])c1)C1CC1c1ccccc1 (stereo unspecified)	12µM*	-13%	-2%	-8	-1	0%
COC(=O)c1ccc(CSc2ccc3nnc(-c4ccc(F)cc4)n3n2)o1	?	-1%	/	-9	-6	?
O=C(Cn1nc(-c2ccccc2)c2ccccc2c1=O)NCCO	0%	8%	-3%	-5	-6	21%
Cn1nnc2c[n+](CC(=O)c3ccc4ccccc4c3)cc(Br)c21	?	-22%	-4%	29	15*	12µM*
C#CCOCCOCCOCCNc1nc(N2CCN(C(=O)CCCCCCCCCCNC(=O)[C@H](CCCCN)n3cc(C)nn3)CC2)nc(N2CCN(C(=O)CCCCCCCCCCNC(=O)[C@H](CCCN=C(N)N)n3cc(C[C@@H](C)CC)nn3)CC2)n1	1.5µM*	/	/	/	/	1.9µM*
Cc1ccc(OCC(=O)NNC(=O)C2CC(=O)N(c3ccc4c(c3)OCCO4)C2)cc1 (stereo unspecified)	2%	/	/	/	/	?

Screening results (PubChem BioAssay)
